Measured values reported in PubChem BioAssay (NCI).
This is part of a sample that, as a whole, favours compounds with a hit. Of some 79,000 tested, about 15% had one in any assay. A number with no mark means an inactive call. Activity calls are given as the source filed them. No stated cut-off is given here; in the data, active means growth inhibition above about 70%; inactive means the rest.

Tests used:
[1] = NCI Yeast Anticancer Drug Screen. Data for the rad50 strain (AID 155);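 further: 0% = growth of vehicle-only cultures of the same strain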; conditions: S. cerevisiae rad50 strain growth inhibition, hits give high values
In short: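 Relative growth inhibition (compound vs vehicle) was measured in yeast with a defined repair-gene alteration.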

[2] = NCI Yeast Anticancer Drug Screen. Data for the mec2-1 strain (AID 157); conditions: S. cerevisiae mec2-1 strain, hits give high values
In short: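 mec2-1 yeast strain, carrying an alteration in DNA damage repair or cell cycle control, was exposed to compounds; growth inhibition was measured relative to vehicle-treated controls.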

[3] = NCI Yeast Anticancer Drug Screen. Data for the sgs1 mgt1 strain (AID 161);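 further: 0% = growth of cultures given vehicle only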; conditions: S. cerevisiae sgs1 mgt1 strain, hits give high values
In short: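 Yeast cells carrying a defined DNA-repair defect were exposed to test compounds. Growth inhibition was measured relative to vehicle-treated controls.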

[4] = NCI Yeast Anticancer Drug Screen. Data for the cln2 rad14 strain (AID 165);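 further: 0% = growth equal to vehicle treated cultures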; conditions: S. cerevisiae cln2 rad14 strain, hits give high values
In short: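 Yeast carrying cln2 and rad14 alterations (cell cycle control and DNA damage repair) were exposed to compounds. Growth inhibition was measured against vehicle-treated controls.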

[5] = NCI Yeast Anticancer Drug Screen. Data for the bub3 strain (AID 167); conditions: S. cerevisiae bub3 mutant strain, hits give high values
In short: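 Screening used yeast with an engineered genetic alteration affecting cell cycle control. Compound-exposed cultures were compared with vehicle cultures, and reduced growth was taken as inhibition.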

[6] = NCI Yeast Anticancer Drug Screen. Data for the mlh1 rad18 strain (AID 175); conditions: S. cerevisiae mlh1 rad18 strain growth inhibition, hits give high values
In short: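 Growth inhibition of the yeast strain was measured after compound exposure and expressed relative to vehicle-treated controls. The strain carries defined defects in DNA damage repair.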

[7] = at 5.0 µM (retest, dose inferred, filed as 0.5)
[8] = at 50.0 µM (retest, dose inferred, filed as 5.0)

Compound | growth inhibition [1, 7] | growth inhibition [1, 8] | growth inhibition ([1]; at 50.0 µM) | growth inhibition [2, 7] | growth inhibition [2, 8] | growth inhibition ([2]; at 50.0 µM) | growth inhibition [3, 7] | growth inhibition [3, 8] | growth inhibition ([3]; at 50.0 µM) | growth inhibition [4, 7] | growth inhibition [4, 8] | growth inhibition ([4]; at 50.0 µM) | growth inhibition [5, 7] | growth inhibition [5, 8] | growth inhibition ([5]; at 50.0 µM) | growth inhibition [6, 7] | growth inhibition [6, 8] | growth inhibition ([6]; at 50.0 µM)
Oc1cc(Cl)cc2c1-c1ccc(Cl)cc1C2O (centres undefined) | 9% | 97% (active) | 95.2% (active) | 6% | 98% (active) | 91.2% (active) | -4% | 97% (active) | 96.3% (active) | 28% | 97% (active) | 81.8% (active) | 31% | 97% (active) | 93.8% (active) | 20% | 98% (active) | 95.5% (active)
Cc1cccc(NC(=S)N/N=C(/c2ccccc2)c2ccccn2)c1 | -3% | 94% (active) | 56% | -1% | 94% (active) | 66.5% | -35% | 93% (active) | 73.2% (active) | -15% | 92% (active) | 74.7% (active) | -38% | 93% (active) | 77.4% (active) | -8% | 93% (active) | 76.8% (active)
Nc1nc(N)c2nc(CNc3ccc(C(=O)NC(CCC(=O)O)C(=O)O)cc3)ccc2n1 (centres undefined) | -2% | -5% | 16.3% | -25% | 11% | 64.2% | 18% | 16% | 0.1% | 9% | 21% | -5.8% | 7% | 3% | -38.9% | -8% | 8% | -20.7%
Cc1cc2nc3[nH]c4c(Cl)cc(Cl)cc4c3nc2cc1C | 26% | 28% | -36.8% | 14% | 10% | -28.6% | 3% | 3% | -7.3% | -10% | 5% | 56.4% | -4% | 8% | -70.8% | 4% | 19% | -20.6%
O=C1C(Cl)=C(Cl)C(=O)C2CC=CCC12 (centres undefined) | 68% | 97% (active) | 99.3% (active) | 92% (active) | 99% (active) | 99.4% (active) | 92% (active) | 99% (active) | 99.6% (active) | 85% (active) | 99% (active) | 99.1% (active) | 91% (active) | 99% (active) | 99.5% (active) | 90% (active) | 99% (active) | 99.5% (active)
O=C1CN(CCN2CCOCC2)CC(=O)N2Cc3ccccc3CN12 | 12% | 38% | 61.6% | 7% | 55% | 24.1% | 27% | 41% | 66.5% | 3% | 46% | 62.6% | 6% | 35% | 68.5% | 29% | 64% | 44.2%
CCCCCCCn1ccnc1NCCCCCCCCCCNc1nccn1CCCCCCC | -3% | 98% (active) | 99.3% (active) | -5% | 98% (active) | 99.6% (active) | -6% | 99% (active) | 47.4% | -4% | 98% (active) | 93.9% (active) | 1% | 98% (active) | 94.5% (active) | -1% | 98% (active) | 98.9% (active)
CC1(C)NC(=O)C(C)(C)NC1=O | 4% | -2% | -12.9% | 1% | 2% | 5.8% | 0% | -1% | -7.4% | 2% | 3% | -19.9% | 4% | -2% | 48% | 3% | 3% | -14.8%
CC1(C)CC(=O)C(CSC(=O)c2ccccc2)=C(O)C1 | -1% | 17% | -13.9% | -2% | -1% | -5.45% | -4% | -3% | 3.05% | -2% | -11% | 45.6% | -2% | -2% | -27.6% | -7% | 15% | -6.2%
OC(c1ccccc1)c1cccc(Br)c1 (centres undefined) | -2% | 67% | 76.5% (active) | -11% | 77% (active) | 59.8% | -13% | 55% | 52.9% | -1% | 48% | 42.6% | -3% | 68% | 30.1% | 14% | 77% (active) | 87.2% (active)
CCCC(C)NCCCCCNc1cc(OC)cc2cccnc12 (centres undefined) | 3% | 60% | 78.8% (active) | 2% | 22% | 48.5% | 25% | 62% | 71.6% (active) | 14% | 40% | 42% | 19% | 61% | 82.2% (active) | -19% | 11% | 76.5% (active)
C=C(c1ccccc1)[P+](c1ccccc1)(c1ccccc1)c1ccccc1 | 97% (active) | 99% (active) | 99.2% (active) | 99% (active) | 100% (active) | 99.6% (active) | 99% (active) | 99% (active) | 99.5% (active) | 97% (active) | 99% (active) | 99% (active) | 92% (active) | 99% (active) | 99% (active) | 98% (active) | 99% (active) | 99.5% (active)
O=C(Nc1cc(-c2ccccc2)[nH]n1)c1ccccc1 | 34% | 36% | 33.4% | 29% | 37% | 16.1% | 38% | 58% | 23.9% | 23% | 25% | 18% | 31% | 73% (active) | 56.8% | 46% | 47% | 23.4%
CC(=O)OC1=CC2(OC(C)=O)CC(C)(C)C1C1C(=O)C=CC(=O)C12 (centres undefined) | 8% | 14% | 53.1% | -8% | 10% | 65.3% | 0% | 13% | 68.2% | 3% | -10% | 33.9% | 4% | 14% | 73.8% (active) | 5% | 21% | 17.1%
C/C=C(\C)CC/C=C/CO[Si](C)(C)C(C)(C)C | -19% | -19% | -4.15% | -2% | -19% | 8.7% | -13% | 13% | 5.25% | 11% | -4% | 53.6% | 7% | -11% | 2.8% | -16% | -8% | 5.75%
O=C(O)CCn1c2ccccc2c2ccccc21 | 6% | 45% | 24.6% | -13% | 52% | 36.4% | -1% | 68% | 40.5% | -10% | 42% | 15.1% | -6% | 61% | 55.5% | -4% | 49% | 66%
Cc1nc2c(nc1C)C(=O)C1=C(C2=O)C2C=CC1CC2 | 0% | 87% (active) | 89.8% (active) | -2% | 90% (active) | 74.6% (active) | 2% | 94% (active) | 94.7% (active) | -3% | 68% | 57% | 24% | 94% (active) | 93.5% (active) | 2% | 93% (active) | 91.8% (active)
O=P(OCCCl)(OCCCl)C(Nc1cccc2ccccc12)c1ccccc1 (centres undefined) | 7% | 86% (active) | 91% (active) | -8% | 72% (active) | 91.4% (active) | 5% | 86% (active) | 88.5% (active) | -1% | 86% (active) | 87.5% (active) | 1% | 87% (active) | 86.7% (active) | 4% | 84% (active) | 90.2% (active)
